Results reported in PubChem BioAssay AID1159580 (chemical genetic matrix, 2015).
Values joined by “and” are separate entries in the source; they are usually repeats but may differ in a detail not shown here. Identical values can stand only once. The whole screen tested about 5,500 compounds, of which about 2,000 (36%) were called active. About 18% were inconclusive and are not listed. Cut-off read from the data, not from the text of the source: active = normalized growth mostly below about 0.91 (no sharp cut-off); inconclusive = no clear call, values can overlap the other calls; inactive = mostly above about 0.92. The list shows a part of the results.

Experiment: chemical genetic growth profiling, strain panel (AID 1159580);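 note: tested at 20 µM; growth read once vehicle control cultures reached saturation at 30 °C; 1 = growth at the plate median or of vehicle wells; lower values mean less growth of the strain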
Details: S. cerevisiae deletion strains, growth OD

Measured: normalized growth

CCc1ccc(CCOc2ccc(CC3SC(=O)NC3=O)cc2)nc1 (configuration not stated)
inactive: locus YAL013W, strain DEP1, hits give low values 1.01 | locus YAL021C, strain ccr4, hits give low values 1.03 | locus YAL026C, strain drs2, hits give low values 1.01 | locus YAL030W, strain snc1, hits give low values 0.999 | locus YBL061C, strain skt5, hits give low values 1.01 | locus YBR009C, strain hhf1, hits give low values 1 | locus YBR021W, strain FUR4, hits give low values 1 | locus YBR023C, strain chs3, hits give low values 1 | locus YBR171W, strain sec66, hits give low values 1.02 | locus YBR229C, strain ROT2, hits give low values 0.993 | locus YBR231C, strain swc5, hits give low values 0.999 | locus YBR279W, strain paf1, hits give low values 1 | locus YCL011C, strain gbp2, hits give low values 1 | locus YCL016C, strain dcc1, hits give low values 1 | locus YCL029C, strain bik1, hits give low values 0.996 | locus YCL061C, strain MRC1, hits give low values 1.01 | locus YCL069W, strain vba3, hits give low values 1.01 | locus YCR088W, strain abp1, hits give low values 1.01 | locus YDL005C, strain med2, hits give low values 1 | locus YDL035C, strain GPR1, hits give low values 0.983 | locus YDL040C, strain nat1, hits give low values 0.99 | locus YDL074C, strain BRE1, hits give low values 0.974 | locus YDL101C, strain DUN1, hits give low values 1.01 | locus YDL134C, strain PPH21, hits give low values 0.998 | locus YDL185W, strain tfp1, hits give low values 1 | locus YDL192W, strain arf1, hits give low values 0.996 | locus YDR001C, strain nth1, hits give low values 1.01 | locus YDR069C, strain doa4, hits give low values 1.03 | locus YDR101C, strain arx1, hits give low values 0.995 | locus YDR137W, strain rgp1, hits give low values 0.916 | locus YDR150W, strain NUM1, hits give low values 1.01 | locus YDR159W, strain sac3, hits give low values 1.01 | locus YDR162C, strain NBP2, hits give low values 1.02 | locus YDR195W, strain ref2 0.995 | locus YDR297W, strain sur2, hits give low values 1.02 | locus YDR318W, strain mcm21, hits give low values 0.994 | locus YDR334W, strain swr1, hits give low values 1.02 | locus YDR335W, strain msn5, hits give low values 1.02 | locus YDR388W, hits give low values 0.989 | locus YDR392W, strain spt3, hits give low values 1 | locus YDR502C, strain sam2, hits give low values 0.994 | locus YEL003W, strain gim4, hits give low values 1.02 | locus YEL037C, strain rad23, hits give low values 1.01 | locus YEL061C, strain CIN8 (second series), hits give low values 1 | locus YEL061C, strain CIN8, hits give low values 1.02 | locus YER015W, strain faa2, hits give low values 1.01 | locus YER016W, strain bim1, hits give low values 1.01 | locus YER110C, hits give low values 0.997 | locus YER111C, strain swi4, hits give low values 1 | locus YER155C, strain BEM2 (second series), hits give low values 1.05 | locus YER155C, strain BEM2, hits give low values 0.995 | locus YER167W, strain BCK2, hits give low values 1 | locus YFR010W, strain ubp6, hits give low values 1.02 | locus YGL078C, strain dbp3, hits give low values 0.988 | locus YGL086W, strain mad1, hits give low values 0.996 | locus YGL167C, strain pmr1, hits give low values 1 | locus YGL173C, strain kem1, hits give low values 1.02 | locus YGL227W, strain vid30, hits give low values 0.995 | locus YGL240W, strain doc1, hits give low values 1.02 | locus YGL248W, strain PDE1, hits give low values 0.999 | locus YGL253W, strain hxk2, hits give low values 0.993 | locus YGR078C, strain PAC10, hits give low values 1.06 | locus YGR135W, strain pre9, hits give low values 0.993 | locus YGR229C, strain SMI1, hits give low values 1.01 | locus YGR252W, strain gcn5, hits give low values 0.946 | locus YHR013C, strain ard1, hits give low values 1.03 | locus YHR027C, strain rpn1, hits give low values 1.02 | locus YHR030C, strain SLT2, hits give low values 1 and 0.969 | locus YHR079C, strain IRE1 (second series), hits give low values 0.993 | locus YHR079C, strain IRE1, hits give low values 0.959 | locus YHR094C, strain hxt1, hits give low values 0.988 | locus YHR129C, strain ARP1, hits give low values 0.999 | locus YHR142W, strain chs7, hits give low values 1.01 | locus YHR200W, strain rpn10, hits give low values 0.995 | locus YIL066C, strain RNR3, hits give low values 1.01 | locus YIL073C, strain SPO22, hits give low values 1.05 | locus YIL125W, strain kgd1, hits give low values 0.988 | locus YIR030C, strain dcg1, hits give low values 0.994 | locus YJL092W, strain hpr5, hits give low values 1 | locus YJL095W, strain BCK1 (second series), hits give low values 0.998 | locus YJL095W, strain BCK1, hits give low values 0.979 and 1.01 | locus YJL115W, strain asf1, hits give low values 1 | locus YJL129C, strain trk1, hits give low values 1.02 | locus YJL134W, strain LCB3, hits give low values 1 | locus YJL154C, strain vps35, hits give low values 1.02 | locus YJL164C, strain tpk1, hits give low values 0.991 | locus YJL166W, strain qcr8, hits give low values 1.02 | locus YJL168C, strain set2, hits give low values 0.99 | locus YJL187C, strain SWE1 (second series), hits give low values 1.01 | locus YJL187C, strain SWE1, hits give low values 1.01 | locus YJR043C, strain POL32, hits give low values 0.991 | locus YJR066W, strain TOR1, hits give low values 0.942
